According to PubChem BioAssay AID540253 (National Center for Advancing Translational Sciences (NCATS), 2011):
The campaign covered roughly 340,000 compounds. About 240 (0.071%) were called active. Another 5% or so got no clear call; they are omitted. Only a selection was taken, and actives are over-represented in it overall. Unmarked numbers belong to inactive results. Calls come from the whole dose curve.

molecular target: Snurportin-1 (Homo sapiens) + GTP-binding nuclear protein Ran (Homo sapiens) + Importin subunit beta-1 (Homo sapiens) (UniProt O95149+P62826+Q14974); test: qHTS Assay for Inhibitors of RanGTP induced Rango (Ran-regulated importin-beta cargo) - Importin beta complex dissociation; details: Biochemical FRET Rango-importin beta; series mostly up to 46.1 µM; activity change, negative = inhibition: at the top concentration; note: nearly all actives have a fitted effect of over 45% in size; for activity change, negative = inhibition: % of control where 0% means no effect
Excerpt: NIH Molecular Libraries Probe Production Centers Network [MLPCN] NIH Chemical Genomics Center [NCGC] MLPCN Grant: R03 MH090808-01A1 Assay Submitter (PI): Petr Kalab NCGC Assay Overview: The small GTPase Ran regulates transport of macromolecules between the nucleus and the cytoplasm (nuclear transport) and has important functions in mitotic spindle assembly, nuclear envelope (NE) formation and nuclear pore complex (NPC) assembly. RanGTP gradient is thought to promote spindle assembly by providing a spatial clue to microtubule nucleation and Aurora A activation. Because the localized release and binding of importin alpha cargos relays this spatial clue to SAFs, inhibitors of the Rango - importin beta complex can then be used in further understanding their role in cell cycle specifically in mitosis progression. […] Activation of Aurora A has been linked to different types of cancer and a number of Aurora kinase inhibitors are being developed as potential canter therapeutics; therefore, identified inhibitors of this complex could be developed into potential anti-mitotic probes for cancer treatment. Purified recombinant proteins Rango - importin beta and RanGTP-RCC1 stock premixes were provided by the assay submitter. The assay used a fluorescence resonance energy transfer (FRET) Rango biosensor that contains the IBB of human snurportin 1 flanked by yellow fluorescent protein (EYFP) at the amino terminus and cerulean CFP10 at the carboxy terminus. […] RanGTP binding to the complex (in the presence of RCC1) releases the Rango from the complex. The flexibility of the IBB in the freed Rango allows the donor - acceptor fluorophores to interact, resulting in a high FRET signal. Inhibitors will therefore be identified based on the ability to interfere with the FRET signal increase. DMSO treated and no RanGTP-RCC1 (buffer only) wells were used as negative and positive controls respectively. FRET readings were obtained at two time points. FRET reading prior to importin beta addition (pre-read) were used flag potential compound interference; FRET reading after importin beta addition (post-read) were used to identify inhibitors.
NCGC Assay Protocol Summary: Two and a half uL/well of Rango- importin beta premix solution (0.1 uM Rango, 0.25 uM importin beta, 1x PBS, 1mM DTT, 0.02% Tween-20, 0.1% BSA final concentrations) was dispensed into 1536-well assay plates (Greiner, solid black medium-binding plates) with Aurora Discovery BioRAPTR Flying Reagent Dispenser (FRD; Beckton-Dickenson). Compound solution (23 nL) was transferred to the assay plate using Kalypsys pin tool equipped with a 1536-pin tool and incubated at room temperature for 5 min followed by a FRET pre-read using the PerkinElmer Envision plate reader. Two and a half uL/well of RanGTP-RCC1 premix solution (0.6 uM Ran, 2mM GTP, 0.2 uM RCC1, 1x PBS, 1mM DTT, 0.02% Tween-20, 0.1% BSA final concentrations) were then added and incubated at room temperature giving a final reaction volume of 5uL. After 45min FRET post-read was obtained via the Envision plate reader using the same optics and settings as the pre-read (CFP/YFP optimized dual optical module D450/D505; excitation mirror CFP 430/24 nm; and emission filters CFP 486/10 nm and YFP 530/10 nm).
Potency is the fitted concentration of half-maximal effect.

In order of falling “activity change, negative = inhibition” value:
1. O=c1[nH]c2c(c(=O)n1-c1ccccc1)CCO2  28.5%
2. O=C(c1ccc2c(c1)C(=O)N(Cc1ccncc1)C2=O)N1CCN(S(=O)(=O)c2ccc(OC(F)(F)F)cc2)CC1  17.2%
3. Cc1cccc(C2c3c(n(C)c(=O)n(C)c3=O)N=C3c4ccccc4C(=O)C32)c1 (stereo not given)  15.3%
4. C#CCOCCOCCOCCNc1nc(N2CCOCC2)nc(N2CCN(C(=O)[C@H](Cc3ccc(O)cc3)n3cc(CCO)nn3)CC2)n1  12.8%
5. S=C(Nc1ccccc1)Nc1ccc2ccccc2c1  11.2%
6. O=C(O)C(c1cccs1)C1(O)CCCCC1 (stereo not given)  10.6%
7. Cc1[nH]c(N)nc(=S)c1CCCNc1ccccc1  8.31%
8. O=S(=O)(Cc1ccc(Cl)cc1Cl)c1ccc(Cl)cc1  8.21%
9. Cn1c(N)cc(=O)n(C)c1=S  7.4%
10. O=[N+]([O-])c1cc2ccccc2nc1-c1ccccc1  6.66%
11. Nc1ccc2[nH]c(=S)sc2c1  6.09%
12. CCNC(=S)NCC  5.2%
13. O=C1OCC2=C1C(c1ccc(Cl)cc1)c1cc3c(cc1O2)OCO3 (stereo not given)  5.14%
14. CCc1c(Nc2ccccc2Cl)nc(N)[nH]c1=O  4.91%
15. O=C1OC(Cc2ccccc2)C(c2ccccc2)C1=O (stereo not given)  2.72%
16. O=C1C2C3C=CC(C3)C2C(=O)N1c1ncc([N+](=O)[O-])s1 (stereo not given)  2.52%
17. NC(CSC1(c2ccccc2)c2ccccc2-c2ccccc21)C(=O)O (stereo not given)  2.22%
18. CCC1(C)COC(c2ccc(OC)c(OC)c2)OC1 (stereo not given)  1.83%
19. O=C(NN=Cc1ccc([N+](=O)[O-])cc1)C1CC1  0.979%
20. Cn1c(CNC(=O)C(C)(C)C)nc2ccccc21  0.931%
21. O=c1nc(NO)ccn1C1CCCO1 (stereo not given)  0.851%
22. CC(=O)N1CCc2ccc(N)cc21  0.796%
23. O=C1c2ccccc2C(=O)C1C(=O)C1CC1  0.674%
24. Cn1c(NC(=O)c2ccccc2)nc2ccccc21  0.409%
25. COc1cc(O)c2c(=O)c3c(O)c(O)ccc3oc2c1OC  0.328%
26. Cc1cc([N+](=O)[O-])c(=O)[nH]c1C  0.254%
27. O=C(O)c1ccc([N+](=O)[O-])cc1Sc1ccsc1  0.213%
28. NN=C(NN=Cc1ccccc1)c1ccccc1  -0.281%
29. CC1=CC(=NNS(=O)(=O)c2ccc([N+](=O)[O-])cc2)CC(C)(C)C1  -0.346%
30. O=C1C(Cl)=C(Oc2ccccc2)C(=O)c2ccccc21  -0.449%
31. CCOc1ccc(CCNC(=O)COC(=O)C2CCN(S(=O)(=O)c3ccccc3)CC2)cc1OCC  -1.16%
32. O=C(O)c1ccccc1/C=N/Nc1ccc(S(=O)(=O)Nc2ccc(Cl)cc2)cc1[N+](=O)[O-]  -1.28%
33. O=C(CCC(=O)N1CCN(S(=O)(=O)c2ccc(Cl)cc2)CC1)NCc1cccc(C(F)(F)F)c1  -1.43%
34. O=C(NN=Cc1ccccc1)c1ccccc1  -1.55%
35. CCN(CC(=O)Nc1c(F)cccc1F)C(=O)Cc1cccs1  -2.49%
36. CC(C=Cc1ccccc1)=NNS(=O)(=O)c1ccc([N+](=O)[O-])cc1  -2.55%
37. CCOC(=O)C1CCCN(C(=O)Cn2ncc3c(=O)oc4ccc(C)cc4c32)C1 (stereo not given)  -6.21%
38. CCOc1ccc(/C=C(/C#N)c2nnc(N3CCOCC3)n2-c2ccccc2)cc1OC  -6.71%
39. CC(=O)OC1CCC2C3CCC4=C(CC(F)C(=O)C4)C3CCC12C (stereo not given)  -8.28%
40. O=[N+]([O-])c1ccc(NS(=O)(=O)c2ccccc2)c(Cl)c1  -8.5%
41. CCCCN1CC(CO)Oc2cccc(F)c2S1(=O)=O (stereo not given)  -9.79%
42. O=C(CC1Sc2ccccc2NC1=O)NNc1ccc(Cl)c(Cl)c1 (stereo not given)  -9.85%
43. CCN1C[C@@H]2[C@@H]3C(=O)N(C)C(=O)[C@@H]3[C@](C)(C1=O)N2C(=O)c1ccccc1  -9.87%
44. O=c1[nH]c(=S)[nH]c(O)c1/C=C1\C=Nc2ccccc21  -10%
45. COc1ccc(-c2nnc(-c3ccc4ccccc4c3)o2)cc1  -10.4%
46. Cc1ccc(S(=O)(=O)n2oc(=O)c(C3CCCCC3)c2N)cc1  -10.6%
47. NC(=O)c1ccc(N2CCCC2)nc1  -10.8%
48. NC(=O)c1ncn([C@@H]2O[C@H](CN=C3NS(=O)(=O)c4ccccc43)[C@@H](O)[C@H]2O)n1  -11.1%
49. C/C(=N\Nc1ccccc1)c1cccs1  -12.4%
50. COc1ccc(CC(=O)NC(C)c2ccc(Cl)c(Cl)c2)cc1S(=O)(=O)N1CCOCC1 (stereo not given)  -14.4%
51. CC(C)OC(=O)c1ccc(NCc2cc(O)ccc2O)cc1Cl  -14.8%
52. O=C(Nc1ccn(CCCNCc2ccc3[nH]ccc3c2)c(=O)n1)OCc1ccccc1  -18%
53. COC1=CC(=O)OC(c2ccc(OC)cc2)C1 (stereo not given)  -26.4%
54. Cc1cc(NC(=O)c2cc3ccccc3o2)no1  -27%

For `Cn1c(-c2ccc(C(=O)c3ccccc3)s2)nc2ccccc21`, the Potency was 8.2 µM [inconclusive] (active).
